Source: PubChem (National Center for Advancing Translational Sciences (NCATS))
Hits are enriched below; roughly 1.2% of the tested compounds scored in any of these assays.
GLA spleen mod = qHTS Assay for Inhibitors and Activators of Human alpha-Galactosidase From Spleen Homogenate | Alpha-galactosidase A (Homo sapiens), P06280 | human spleen homogenate, 4MU-alpha-Gal fluorescence, 40 min | Potency, µM (highest dose often 80 µM), for inactives: at the top dose activity change, negative = inhibition, usual class: inhibitors | hit rate 0.008% among 240,000 | AID 2107, 2009;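 further: potency means the concentration at half of the fitted maximal effect; 0% = enzyme with vehicle and -100% = no enzyme basal signal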
Target sequence (P06280 32-429 limits assumed): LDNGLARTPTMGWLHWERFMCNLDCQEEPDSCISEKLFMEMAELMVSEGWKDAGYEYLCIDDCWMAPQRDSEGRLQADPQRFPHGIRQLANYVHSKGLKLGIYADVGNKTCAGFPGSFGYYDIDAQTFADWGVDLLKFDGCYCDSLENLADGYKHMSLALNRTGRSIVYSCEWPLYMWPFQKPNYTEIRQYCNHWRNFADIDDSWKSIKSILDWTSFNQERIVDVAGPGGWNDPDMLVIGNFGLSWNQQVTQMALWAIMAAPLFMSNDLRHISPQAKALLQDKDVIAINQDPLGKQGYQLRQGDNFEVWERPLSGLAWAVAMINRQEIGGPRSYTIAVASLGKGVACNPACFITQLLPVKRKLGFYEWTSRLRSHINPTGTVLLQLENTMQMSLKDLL
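Fluorogenic readout (Ex 365/Em 440 nm) of 4-methylumbelliferone released from 1 mM 4-MU-alpha-galactoside by spleen homogenate, 40 min at 37C, pH 5.0. Data normalized to no-enzyme and enzyme controls; Hill-equation AC50 from compound titrations.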
HTT ATP protect = qHTS Multiplex Assay to Identify Dual Action Probes in a Cell Model of Huntington: Cytoprotection (ATP); PC12 HTT-Q103 induced, cytoprotection, ATP luminescence, 40 h; Potency, µM (series often up to 56.4 µM), for the others: cytoprotection (ATP increase), most hits filed as activators; hit rate 0.14% among 230,000; further: potency means the concentration at half of the fitted maximal effect; % of control where 0% means no effect; nearly all actives have a fitted effect of over 45% in size
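Readout: ATPlite luminescence (ATP level). Model: stable PC12, inducible Htt exon1 Q103-GFP. Inducer: tebufenozide, 100 nM final. Compounds: dose series. No G418 in medium.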
HttQ103 aggreg = qHTS Multiplex Assay to Identify Dual Action Probes in a Cell Model of Huntington: Aggregate Formation (GFP); Potency, µM (doses to about 46.1 µM), without a hit: at the highest dose activity change, negative = inhibition, usual class: inhibitors; hit rate 1.1% among 220,000; PC12 HttQ103-GFP aggregates, Acumen cytometry, 40 h; further: potency means the concentration at half of the fitted maximal effect; on the % scale 0 is the no-effect control and ±100 the full control effect; nearly all actives have a fitted effect of over 60% in size
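Multiplexed with ATP-based cell death, this channel scores GFP aggregates in PC12 cells expressing inducible HTTex1-Q103-GFP. Induction used 100 nM tebufenozide; compounds were tested in concentration series.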
PKM2 activator = qHTS Assay for Activators of Human Muscle isoform 2 Pyruvate Kinase. Pyruvate kinase PKM (Homo sapiens), P14618. purified PKM2, Kinase-Glo ATP luminescence, activation; response scale: 0% is enzyme alone, no compound. Potency, µM (series often up to 57.5 µM), for the others: at the top dose activation, actives largely listed as activators. hit rate 0.34% among 260,000; further: potency means the concentration at half of the fitted maximal effect; on the % scale 0 is the no-effect control and ±100 the full control effect; nearly all actives have a fitted effect of over 55% in size
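Purified hPK-M2 (>95%) run at intermediate activity with 0.1 mM ADP and 0.5 mM PEP in 50 mM imidazole pH 7.2, KCl, MgCl2; 1 h room temperature. ATP formed read by Kinase-Glo luminescence; normalized to uninhibited and no-enzyme controls.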
GLA inh pH 4.5 = qHTS Assay for Inhibitors of Human alpha-Galactosidase at pH 4.5; purified enzyme, 4-MU-alpha-Gal fluorescence, pH 4.5; activity change, negative = inhibition, % at 105 µM; 230,000 tested, under 10 active; AID 1467, 2008; Alpha-galactosidase A (Homo sapiens), P06280;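 further: 0% = full activity with enzyme and -100% = basal without enzyme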
Active calls of the source: *; [ ] = another dose, or the depositor's remark. The call rests on the fitted dose curve; in most records, active means well fitted curve in the direction sought with a large enough effect; inconclusive means small, poorly fitted or top-dose-only effect, or another doubt; inactive means no such curve, though single readings can be large; an effect the other way counts as inactive or inconclusive.

How did O=C/C(=C\Nc1ccc(Cl)cn1)c1nc2ccccc2o1 do in these assays?
GLA spleen mod: 0%; HTT ATP protect: 2%[10 µM]; HttQ103 aggreg: 21%; PKM2 activator: 1%; GLA inh pH 4.5: 1

Results for CCOC(=O)c1c(-c2ccc(C)o2)csc1NC(=O)CN1CCC(C(N)=O)CC1 ?
GLA spleen mod: -6%; HTT ATP protect: -38%; HttQ103 aggreg: 9%; PKM2 activator: 20µM*; GLA inh pH 4.5: 10

What do the screens show for `COc1ccccc1Cn1c(=O)c2ccccc2n2c(Sc3ncnc4sccc34)nnc12`?
GLA spleen mod: -3%; HTT ATP protect: 1.6µM*; HttQ103 aggreg: inconclusive; PKM2 activator: -1%; GLA inh pH 4.5: -3

Results for CCCN(Cc1cc2cc(C)ccc2[nH]c1=O)C(=O)c1cccc(OC)c1 ?
GLA spleen mod: 3%; HTT ATP protect: -26%[0.074 µM]; HttQ103 aggreg: 10µM*; PKM2 activator: -23%; GLA inh pH 4.5: 3

What do the screens show for `CCCNC(=O)c1nnsc1S(=O)(=O)c1ccc(Cl)cc1`?
GLA spleen mod: -7%; HTT ATP protect: -144%; HttQ103 aggreg: inconclusive; GLA inh pH 4.5: 1

Results for O=C1CCCC(C(C(=O)OCc2ccccc2)C(=O)OCc2ccccc2)C1 (configuration not stated) ?
GLA spleen mod: 4%; HTT ATP protect: inconclusive; GLA inh pH 4.5: -7

How did O=C(NC(c1ccc(Cl)cc1)c1cc(Cl)c2cccnc2c1O)c1cccnc1 (configuration not stated) do in these assays?
GLA spleen mod: 6%; HTT ATP protect: -71%[10 µM]; HttQ103 aggreg: 8.9µM*; PKM2 activator: -1%; GLA inh pH 4.5: -3

What do the screens show for `CSc1cc(/C=N/O)c(SC)s1`?
GLA spleen mod: 5%; HTT ATP protect: 21%[10 µM]; HttQ103 aggreg: 13µM*; PKM2 activator: -5%; GLA inh pH 4.5: 7

How did CCCCOc1ccc(S(=O)(=O)Nc2cccnc2)cc1 do in these assays?
GLA spleen mod: -13%; HTT ATP protect: -19%; HttQ103 aggreg: 11µM*; PKM2 activator: 17%; GLA inh pH 4.5: -9

What do the screens show for `CCN(CC)c1ccc(N=Cc2ccc([N+](=O)[O-])o2)cc1`?
GLA spleen mod: 5%; HTT ATP protect: 3%[10 µM]; HttQ103 aggreg: 14µM*; PKM2 activator: -30%; GLA inh pH 4.5: -13

How did COc1ccc(C(=O)n2cc(C(=O)c3cc(C)ccc3O)cn2)cc1 do in these assays?
GLA spleen mod: 0%; HTT ATP protect: 3%[10 µM]; HttQ103 aggreg: 32µM*; PKM2 activator: 6%; GLA inh pH 4.5: 2

What do the screens show for `Cc1ccccc1-c1nnn(CC(=O)N2CCN(S(=O)(=O)c3ccc(Cl)cc3)CC2)n1`?
GLA spleen mod: 5%; HTT ATP protect: 25%; HttQ103 aggreg: -17%; PKM2 activator: inconclusive; GLA inh pH 4.5: -7

What do the screens show for `COc1ccc2c(c1)C(=O)[C@@H](OC(=O)NS(=O)(=O)c1ccc(F)cc1)[C@H](c1ccc(OC)c(Br)c1)O2`?
GLA spleen mod: -15%; HTT ATP protect: -41%; GLA inh pH 4.5: -5

What do the screens show for `CC(CC(C)(C)C)CP(=O)(O)CC(C)CC(C)(C)C` (configuration not stated)?
GLA spleen mod: 6%

What do the screens show for `Nc1ccc2c(c1)C(=O)C(=O)c1ccccc1-2`?
GLA spleen mod: 7%; HTT ATP protect: -99%[10 µM]; HttQ103 aggreg: 0.79µM*; PKM2 activator: -3%; GLA inh pH 4.5: -8

How did Cc1ccc2nc(N)[nH]c(=O)c2c1Sc1ccncc1 do in these assays?
HTT ATP protect: -36%; HttQ103 aggreg: -3%

How did CCCCC(=O)Nc1nc(C)c(-c2csc(Nc3ccccc3OC)n2)s1 do in these assays?
GLA spleen mod: -1%; HTT ATP protect: -43%; HttQ103 aggreg: inconclusive; PKM2 activator: -1%; GLA inh pH 4.5: 5

What do the screens show for `CCCNC1=C(N(C(C)=O)c2cccc(F)c2)C(=O)c2ccccc2C1=O`?
GLA spleen mod: -11%; HTT ATP protect: -76%[10 µM]; HttQ103 aggreg: 11µM*; PKM2 activator: 0%; GLA inh pH 4.5: 1

How did CCOC(=O)/C=C1\NC(C)(C)Cc2cc(OC)c(OC)cc21 do in these assays?
GLA spleen mod: -2%; HTT ATP protect: -16%; HttQ103 aggreg: -4%; PKM2 activator: 0%

How did C=C1C(=O)C=C2CN(C(=O)c3ccccc3)[C@@](Cc3ccc(F)cc3)(C(=O)OC)[C@@H]12 do in these assays?
GLA spleen mod: 1%; HTT ATP protect: -111%; HttQ103 aggreg: 5µM*; PKM2 activator: inconclusive; GLA inh pH 4.5: 1

Results for Nc1nc2ccc(O)cc2s1 ?
GLA spleen mod: -4%; HTT ATP protect: 0%[10 µM]; HttQ103 aggreg: inconclusive; PKM2 activator: 3%; GLA inh pH 4.5: -14

Results for O=C(NC(=Nc1nc2ccccc2o1)NC(=O)c1ccccc1)c1ccccc1 ?
GLA spleen mod: 5%; HttQ103 aggreg: -12%; PKM2 activator: -6%; GLA inh pH 4.5: -17

What do the screens show for `COc1ncc2nc(-c3cccc(C#N)c3)c(=O)n(CCC#N)c2n1`?
GLA spleen mod: 3%; HTT ATP protect: -33%

Results for CC(Oc1ccccc1)C(=O)NNC(=O)c1ccccn1 (configuration not stated) ?
GLA spleen mod: -7%; HTT ATP protect: 4%[10 µM]; HttQ103 aggreg: -28%; PKM2 activator: -2%; GLA inh pH 4.5: -3

Results for O=C(CSc1c(Cl)cccc1Cl)N1CCC(c2nc3ccccc3s2)CC1 ?
GLA spleen mod: 1%; HTT ATP protect: -53%; HttQ103 aggreg: 11µM*; PKM2 activator: 2%; GLA inh pH 4.5: 0

How did O=C(CN1CCOCC1)n1c2ccccc2c2ccccc21 do in these assays?
GLA spleen mod: -2%; HTT ATP protect: -8%[10 µM]; HttQ103 aggreg: 2.8µM*; PKM2 activator: -5%; GLA inh pH 4.5: 5

What do the screens show for `O=[N+]([O-])c1ccc2nc(SCc3cn4ccccc4n3)[nH]c2c1`?
GLA spleen mod: 3%; HTT ATP protect: -6%[10 µM]; HttQ103 aggreg: -1%; PKM2 activator: 5%; GLA inh pH 4.5: 2

Results for N[C@@]1(C(=O)O)CO[C@H]2[C@H](C(=O)O)[C@H]21 ?
GLA spleen mod: 8%; HTT ATP protect: -50%; GLA inh pH 4.5: -8

Results for Cc1ccccc1Cn1nc(C)c(NC(=O)c2cc(CC(C)C)on2)c1C ?
GLA spleen mod: -3%; HTT ATP protect: 8%[10 µM]; HttQ103 aggreg: -1%[9.22 µM]; PKM2 activator: 6%; GLA inh pH 4.5: -5

How did O=C(c1ccccc1F)N1CCN(S(=O)(=O)c2ccc3c(c2)OCCO3)CC1 do in these assays?
GLA spleen mod: 4%; HTT ATP protect: 2%; HttQ103 aggreg: -19%; PKM2 activator: inconclusive; GLA inh pH 4.5: 6

What do the screens show for `C=C1C[C@@]23C[C@]1(O)CC[C@@H]2[C@]12C=C[C@@H](O)[C@@](C)(C(=O)O1)[C@@H]2[C@@H]3C(=O)O`?
HTT ATP protect: 10%
